Activity calls are given as the source filed them.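 Rule for the calls, unless noted: active = compound raises insulin release from rat beta cells at 5 mM glucose, no numeric limit stated; inactive = the rest.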
Assays:
[1] = stimulators of nuclear beta-catenin in C2C12, primary screen, imaging, WNT3A-conditioned medium, mouse C2C12, NPC library (AID 1117326; in the data active = nuclear beta-catenin stimulation mostly above about 4.2%, no sharp cut-off; inactive = mostly below about 10%; note: reference of the scale not given here); details: stronger effect = higher value
[2] = stimulators of insulin release from INS-1E, primary screen, cell-based, 5 mM glucose, NPC library (AID 1117329); details: rat INS-1E insulin secretion, at 10 µM, stronger effect = higher value; note: reference of the scale not given here
[3] = growth inhibition of GSK3B-pretreated HCT116 cells – cell-based, CellTiter-Glo, 0.2 to 20 µM (AID 1117336;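 active = compounds lowering colon cancer cell viability after pretreatment blocking the GSK3B kinase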); details: HCT116 viability after GSK3B inhibitor, at 20 µM, stronger effect = higher value
[4] = inhibition of endothelial tube formation, primary screen, imaging, VEGF stimulated, CD31 staining, tube area, NPC library (AID 1117340;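 active = compound that reduces growth-factor-driven endothelial tube area in a mixed cell culture, no cutoff stated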); details: VEGF-stimulated ADSC/ECFC co-culture, at 10 µM, stronger effect = higher value
[5] = glucagon-like peptide 1 release enhancers, primary assay, NCI-H716 cell line, NPC library (AID 1117341;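 active = compound raises GLP1 secretion from the human gut endocrine cells, with no numeric limit stated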; note: reference of the scale not given here); details: NCI-H716 cells, at 10 µM, stronger effect = higher value
[6] = HCT116 colon cancer cell growth inhibition, primary screen, CellTiter-Glo luminescence, NPC library (AID 1117342;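 active = compounds that lower survival of HCT116 colon cancer cells in the luminescence readout, no numeric limit stated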); details: at 20 µM (top of the series)
[7] = CellTiter-Glo luminescent readout of SW480 viability loss, NPC library primary (AID 1117343;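 active = compounds that lower viability of the colon cancer cells in the luminescence readout, with no numeric limit stated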); details: CellTiter-Glo luminescence; at 20 µM (top of the series)
[8] = decreased DLD-1 cellular survival, CellTiter-Glo luminescent readout, NPC compound collection, primary HTS (AID 1117346;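 active = compounds that lower survival of DLD-1 colon cancer cells in the luminescence readout, no cutoff given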); details: DLD-1 viability, CellTiter-Glo luminescence; at 20 µM (top of the series)

C=Cc1c(C)c2cc3nc(cc4[nH]c(cc5nc(cc1[nH]2)C(C)=C5CCC(=O)O)c(CCC(=O)OC)c4C)[C@@]1(C)C3=CC=C(C(=O)OC)[C@@H]1C(=O)OC
inactive: nuclear beta-catenin stimulation ([1]; at 10 µM) 16.7% | insulin secretion stimulation [2] 1.5% | tube area decrease [4] -206% | GLP1 secretion stimulation [5] -1.9%
active: viability decrease [3] 97.7% | inhibition of viability [6] 92.4% | viability decrease (inhibition) [7] 98.2% | viability decrease (inhibition) [8] 99.9%
0.4%: nuclear beta-catenin stimulation ([1]; stimulation, at 2 µM)

CCCCC(CC)CNC(=O)CC(C)OC(=O)CCC(=O)O (stereo unspecified)
-0.8%: nuclear beta-catenin stimulation ([1]; stimulation, at 2 µM)
inactive: nuclear beta-catenin stimulation ([1]; at 10 µM) -1.8% | insulin secretion stimulation [2] 4% | viability decrease [3] -11.7% | tube area decrease [4] 0.6% | GLP1 secretion stimulation [5] -1% | inhibition of viability [6] 4.5% | viability decrease (inhibition) [7] 4.5% | viability decrease (inhibition) [8] -7.8%

CCCCC(CC)COC(=O)/C=C/c1ccc(OC)cc1 (stereo unspecified)
inactive: nuclear beta-catenin stimulation ([1]; at 10 µM) -1.6% | insulin secretion stimulation [2] 2.6% | viability decrease [3] 5.9% | tube area decrease [4] 3.3% | GLP1 secretion stimulation [5] 0.8% | inhibition of viability [6] 15.9% | viability decrease (inhibition) [7] -7.2% | viability decrease (inhibition) [8] 3.7%
-0.8%: nuclear beta-catenin stimulation ([1]; stimulation, at 2 µM)

Cc1c(I)c(=O)n(-c2ccccc2)n1C
0.4%: nuclear beta-catenin stimulation ([1]; stimulation, at 2 µM)
inactive: nuclear beta-catenin stimulation ([1]; at 10 µM) -0.6% | insulin secretion stimulation [2] 0.4% | viability decrease [3] -4.55% | tube area decrease [4] 1.2% | GLP1 secretion stimulation [5] 0.6% | inhibition of viability [6] -8.9% | viability decrease (inhibition) [7] 26.3% | viability decrease (inhibition) [8] 33.4%

O=C(OCCN1CCOCC1)c1cccnc1Nc1cccc(C(F)(F)F)c1
active: inhibition of viability [6] 55.9% | viability decrease (inhibition) [7] 62.3%
-0.8%: nuclear beta-catenin stimulation ([1]; stimulation, at 2 µM)
inactive: nuclear beta-catenin stimulation ([1]; at 10 µM) 1.2% | insulin secretion stimulation [2] -0.1% | viability decrease [3] 42% | tube area decrease [4] 8.9% | GLP1 secretion stimulation [5] 3.6% | viability decrease (inhibition) [8] 28.3%

Clc1ccc2c(c1)Nc1ccccc1S2
active: viability decrease [3] 55.6%
-2.3%: nuclear beta-catenin stimulation ([1]; stimulation, at 2 µM)
inactive: nuclear beta-catenin stimulation ([1]; at 10 µM) 0.9% | insulin secretion stimulation [2] 4.2% | tube area decrease [4] 26.5% | GLP1 secretion stimulation [5] -3.1% | inhibition of viability [6] 32.4% | viability decrease (inhibition) [7] 31.8% | viability decrease (inhibition) [8] 17.5%

O=C(CCCN1CCN(c2ccc(F)cc2)CC1)NC1c2ccccc2CSc2ccccc21 (stereo unspecified)
1.3%: nuclear beta-catenin stimulation ([1]; stimulation, at 2 µM)
active: viability decrease [3] 53.5%
inactive: nuclear beta-catenin stimulation ([1]; at 10 µM) 1.8% | insulin secretion stimulation [2] -0.2% | tube area decrease [4] 32.7% | GLP1 secretion stimulation [5] 3.7% | inhibition of viability [6] 47.5% | viability decrease (inhibition) [7] 27.4% | viability decrease (inhibition) [8] 14.8%

CCCCCC[C@@H](CCC)C(=O)O
-0.9%: nuclear beta-catenin stimulation ([1]; stimulation, at 2 µM)
inactive: nuclear beta-catenin stimulation ([1]; at 10 µM) -0.3% | insulin secretion stimulation [2] 0.3% | viability decrease [3] 1.2% | tube area decrease [4] -29.5% | GLP1 secretion stimulation [5] 3.5% | inhibition of viability [6] 17.7% | viability decrease (inhibition) [7] 14% | viability decrease (inhibition) [8] 16.9%

NCCCC[C@H](N)C(=O)O
2%: nuclear beta-catenin stimulation ([1]; stimulation, at 2 µM)
inactive: nuclear beta-catenin stimulation ([1]; at 10 µM) 1.6% | insulin secretion stimulation [2] -2.1% | viability decrease [3] 1.2% | tube area decrease [4] -14.1% | GLP1 secretion stimulation [5] -3.9% | inhibition of viability [6] -2.6% | viability decrease (inhibition) [7] 12.8% | viability decrease (inhibition) [8] -0.6%

O=C(O)Cc1ccccc1Oc1ccc(Cl)cc1Cl
inactive: nuclear beta-catenin stimulation ([1]; at 10 µM) 0.5% | insulin secretion stimulation [2] 1.5% | viability decrease [3] -7.6% | tube area decrease [4] 3.2% | GLP1 secretion stimulation [5] 1% | inhibition of viability [6] -0.8% | viability decrease (inhibition) [7] -5% | viability decrease (inhibition) [8] 5.9%
0.7%: nuclear beta-catenin stimulation ([1]; stimulation, at 2 µM)

CCc1nnc(NS(=O)(=O)c2ccc(N)cc2)s1
inactive: nuclear beta-catenin stimulation ([1]; at 10 µM) -0.1% | insulin secretion stimulation [2] -0.8% | viability decrease [3] 5.1% | tube area decrease [4] -5.1% | GLP1 secretion stimulation [5] -0.1% | inhibition of viability [6] -13.8% | viability decrease (inhibition) [7] 4.4% | viability decrease (inhibition) [8] -18.9%
2%: nuclear beta-catenin stimulation ([1]; stimulation, at 2 µM)

CN(C)CCCOC1(Cc2ccccc2)CCCCCC1
5.8%: nuclear beta-catenin stimulation ([1]; stimulation, at 2 µM)
inactive: nuclear beta-catenin stimulation ([1]; at 10 µM) 6% | insulin secretion stimulation [2] 4.2% | viability decrease [3] -55.2% | tube area decrease [4] 17.7% | GLP1 secretion stimulation [5] 6.8% | inhibition of viability [6] 7.6% | viability decrease (inhibition) [7] 33.2% | viability decrease (inhibition) [8] -33.1%

CCOC(CN1CCN(CC(C)C(=O)c2ccccc2)CC1)c1ccccc1 (stereo unspecified)
inactive: nuclear beta-catenin stimulation ([1]; at 10 µM) 2.2% | insulin secretion stimulation [2] 5% | viability decrease [3] -4.9% | tube area decrease [4] 14% | GLP1 secretion stimulation [5] -1.8% | inhibition of viability [6] 21.2% | viability decrease (inhibition) [7] 0.6% | viability decrease (inhibition) [8] -4.9%
-0.1%: nuclear beta-catenin stimulation ([1]; stimulation, at 2 µM)

CCN(CC)CC(=O)OCC(=O)[C@@]1(O)CC[C@H]2[C@@H]3CCC4=CC(=O)CC[C@]4(C)[C@H]3[C@@H](O)C[C@@]21C
inactive: nuclear beta-catenin stimulation ([1]; at 10 µM) -0.5% | insulin secretion stimulation [2] -0.5% | viability decrease [3] -24.6% | tube area decrease [4] 0.8% | GLP1 secretion stimulation [5] 1.1% | inhibition of viability [6] -15.9% | viability decrease (inhibition) [7] 37.2% | viability decrease (inhibition) [8] -9.9%
-0.8%: nuclear beta-catenin stimulation ([1]; stimulation, at 2 µM)

— PubChem BioAssay
